High-throughput results: PubChem, National Center for Advancing Translational Sciences (NCATS)
USP2a inhib: qHTS Assay for Inhibitors of Ubiquitin-specific Protease USP2a. Ubiquitin carboxyl-terminal hydrolase 2 (Homo sapiens), O75604. USP2a enzymatic assay, qHTS inhibition. Potency, µM (highest dose often 38.3 µM), actives largely listed as inhibitors. 60,000 tested, 0.1% active. AID 927, 2007; note: nearly all actives have a fitted effect of over 60% in size
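Inhibition is measured in a cell-free coupled assay with 20 nM USP2 core, 20 nM Ub-PLA2 and 20 uM NBD C6-HPC, 2.5 h incubation. Activity normalized to NEM control.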
TSHR ag: qHTS Assay for Agonists of the Thyroid Stimulating Hormone Receptor | Potency, µM (titrated, usually from 57.1 µM), hits mostly activators | AID 926, 2007 | Thyrotropin receptor (Homo sapiens), P16473 | HEK293-CNG-TSHR cells (CNG channel as cAMP sensor), membrane potential dye, cAMP | 73,000 tested, 0.48% active; active = well fitted activation curve with a large enough effect in the main read-out, with a control signal flat, not every such curve was filed as active; inconclusive = small, poorly fitted or top-dose-only effect, or a change in a side signal; inactive = no such curve, though single readings can be large or run the other way; reference of the percent scale not stated here;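 note: the control signal comes from parental cells without the receptor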
Target sequence (P16473 whole entry, looked up): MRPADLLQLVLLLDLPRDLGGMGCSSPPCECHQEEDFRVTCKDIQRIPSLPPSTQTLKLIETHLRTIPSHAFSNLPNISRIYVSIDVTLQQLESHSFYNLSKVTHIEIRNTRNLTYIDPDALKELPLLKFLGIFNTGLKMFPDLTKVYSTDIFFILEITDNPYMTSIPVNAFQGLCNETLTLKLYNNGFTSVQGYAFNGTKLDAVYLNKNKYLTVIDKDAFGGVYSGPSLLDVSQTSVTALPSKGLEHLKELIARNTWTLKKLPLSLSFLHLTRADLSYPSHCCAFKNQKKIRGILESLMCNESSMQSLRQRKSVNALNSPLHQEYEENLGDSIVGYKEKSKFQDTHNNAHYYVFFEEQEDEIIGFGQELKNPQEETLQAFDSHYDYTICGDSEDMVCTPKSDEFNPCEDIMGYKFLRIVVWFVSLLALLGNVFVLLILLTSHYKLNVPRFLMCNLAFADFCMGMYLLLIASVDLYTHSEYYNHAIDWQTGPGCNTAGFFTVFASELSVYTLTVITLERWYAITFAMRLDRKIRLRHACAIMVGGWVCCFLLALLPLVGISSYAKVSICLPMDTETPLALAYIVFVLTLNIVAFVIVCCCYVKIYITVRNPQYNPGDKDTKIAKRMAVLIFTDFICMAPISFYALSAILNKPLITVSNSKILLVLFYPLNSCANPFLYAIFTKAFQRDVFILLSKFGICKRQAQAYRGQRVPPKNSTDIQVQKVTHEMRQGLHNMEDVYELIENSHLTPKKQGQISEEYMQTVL
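cAMP rise detected as CNG-channel membrane depolarization by fluorescent dye (emission 590 nm), 30 min after compound, following 60 min dye loading containing 100 uM RO 20-1724 at room temperature. Cells: TSHR/CNG HEK 293, with parental CNG HEK 293 as control.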
Casp1 inh: qHTS Assay for Allosteric/Competitive Inhibitors of Caspase-1; 75,000 tested, 0.03% active; P29466; Caspase-1 enzyme, Ac-WEHD-AFC fluorogenic rate; Potency, µM (top dose mostly 57.5 µM), usual class: inhibitors
Caspase-7 inhib: qHTS Assay for Allosteric/Competitive Inhibitors of Caspase-7. P55210. recombinant caspase-7, Ac-DEVD-AFC fluorescence rate. Potency, µM (series often up to 57.5 µM), actives largely listed as inhibitors. 75,000 tested, 0.02% active. AID 889, 2007; active = well fitted inhibition curve with a large enough effect in the main read-out, with a control signal flat, not every such curve was filed as active; inconclusive = small, poorly fitted or top-dose-only effect, or a change in a side signal
CRE-bla Fsk: Cell signaling CRE-BLA (Fsk stim) | CHO CRE-bla reporter (cAMP response element driving beta-lactamase), forskolin EC10, beta-lactamase ratio | Potency, µM (series often up to 38.2 µM), hits mostly activators | 71,000 tested, 2.5% active; active = well fitted activation curve with a large enough effect in the signal ratio, with a control signal flat, not every such curve was filed as active; inconclusive = small, poorly fitted or top-dose-only effect, or effect the other way, or a change in a side signal; the % refers to the signal ratio
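Forskolin analogue NKH 477 at EC10 stimulated CRE-driven beta-lactamase in CHO cells alongside compound dilution series. Beta-lactamase was measured with CCF4, excitation 405 nm, emission ratio 460/530 nm.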
HEK293 cAMP ctrl: qHTS Assay for Agonists of the Thyroid Stimulating Hormone Receptor: Activators of Intracellular cAMP Concentrations in Parental HEK 293; Potency, µM (top dose mostly 57.1 µM), hits mostly activators; 73,000 tested, 2.5% active; AID 938, 2007; parental HEK293 CNG cAMP sensor, membrane potential fluorescence; note: nearly all actives have a fitted effect of over 55% in size
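Parental HEK 293 cells stably expressing a cAMP-gated CNG channel were loaded with membrane potential dye containing 100 uM RO 20-1724 for 60 min. Compound added for 30 min; depolarization read as fluorescence intensity at 590 nm.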
Numbers stand for hits; – = inactive; ? = inconclusive; · = not tested or not shown; ! = repeats disagree; [ ] = remark or other dose. Compounds with a hit are over-represented: about 5% of the library has one in this group of screens. Unless noted, calls come from the whole dose curve; as a rule, active = well fitted curve in the direction sought with a large enough effect; inconclusive = small, poorly fitted or top-dose-only effect, or another doubt; inactive = no such curve, though single readings can be large; an effect the other way counts as inactive or inconclusive.

SMILES | USP2a inhib | TSHR ag | Casp1 inh | Caspase-7 inhib | CRE-bla Fsk | HEK293 cAMP ctrl
COc1cc(C2c3[nH]c4ccccc4c3CC3C(=O)N4C(Cc5c([nH]c6ccccc56)C4c4cc(OC)c(OC)c(OC)c4)C(=O)N32)cc(OC)c1OC (stereo unspecified) | · | –[11.4 µM] | –[11.5 µM] | –[11.5 µM] | · | –[11.4 µM]
COc1cc2nc3c(c([Si](C)(C)C(C)(C)C)c2cc1OC)Cn1c-3cccc1=O | · | – | – | – | 15.8µM | –
CCCCCCn1c(N2CCN(c3cccc(Cl)c3)CC2)nc2c1c(=O)[nH]c(=O)n2C | – | ? | – | – | ? | ?
OC(CCN1CCOCC1)(c1ccc(Cl)cc1)C1CCCCC1 (stereo unspecified) | – | ? | – | – | ? | 15.8µM
Cc1ccc(S(=O)(=O)N(CC(=O)N2CCC(C(N)=O)CC2)Cc2ccc(F)cc2)cc1 | – | – | – | – | – | –
COc1ccc(OC)c2c(=S)c3ccccc3[nH]c12 | · | – | · | ? | 20µM | –
CCc1cccc(Nc2cc(C)nc3ncnn23)c1 | · | ? | – | – | – | ?
Cc1nc(NCCO)c2nc(-c3ccccc3)n(CCN(C)C)c2n1 | · | – | – | – | ? | –
COc1ccc(Nc2cc(C)nc3nc(C)nn23)cc1Cl | · | – | – | – | ? | –
CN(C)c1ncnc2ccc(-c3ccccc3C#N)cc12 | – | – | – | – | 2µM | –
CCCn1c(-c2ccc(F)cc2)nc2c(NCCCN(CC)CC)nc(C)nc21 | · | ? | – | – | – | ?
COCCn1c(SCc2ccc(C(=O)OC)o2)nc2cc(Cl)ccc2c1=O | – | ? | – | – | 5µM | 20µM
Cc1cc(N2CCOCC2)c2c(N)c(Br)cc(C)c2n1 | –[7.66 µM] | –[11.4 µM] | – | – | 0.79µM | –[11.4 µM]
O=C(c1nn(Cc2ccccc2)c(=O)c2ccccc12)N1CCN(c2ccccn2)CC1 | – | ? | – | – | ? | 3.98µM
O=C(O)CCCN1CCCCC1 | · | –[11.4 µM] | –[11.5 µM] | –[11.5 µM] | –[7.6 µM] | –[11.4 µM]
CO[C@H]1COC(=O)C/C=C\[C@H](C)[C@@H](NS(=O)(=O)c2ccc(C)cc2)COC(=O)C/C=C\[C@@H]1C | · | –[11.4 µM] | –[11.5 µM] | –[11.5 µM] | · | –[11.4 µM]
O=C1C2C3CCCC3=C3CCCC3C2C(=O)N1c1cccc(Cl)c1 (stereo unspecified) | – | ? | – | – | – | ?
N#CC(CC(=O)O)=C(c1ccccc1)c1ccccc1 | · | –[11.4 µM] | –[11.5 µM] | –[11.5 µM] | –[7.6 µM] | –[11.4 µM]
O=C(C1CCCCC1)N(Cc1ccccc1)c1ccccn1 | – | – | – | – | – | –
COc1ccc(CN(C(=O)CSc2nnc(-c3ccc(F)cc3)o2)c2ccc(F)cc2)cc1 | – | – | – | – | ? | –
C=CCc1c(C)nc(SC)nc1Nc1ccc(C(C)=O)cc1 | – | – | – | – | 10µM | –
O=C(Nc1c2c(nn1-c1ccc(Cl)cc1)CS(=O)(=O)C2)c1ccc2c(c1)OCO2 | – | ? | – | – | – | 25.1µM
Cc1c(S(=O)(=O)Nc2cccc(Cl)c2)c(=O)n(C)c(=O)n1C | · | – | – | – | 2µM | –
Cc1csc(NC(=O)CSc2nc(C(C)C)nc3c2c(=O)n(C)c(=O)n3C)n1 | · | – | – | – | 2.5µM | –
O=C(c1ccco1)N1CCN(c2ncnc3c2[nH]c2ccc(Br)cc23)CC1 | – | – | – | – | 0.25µM | –
SMILES | USP2a inhib | TSHR ag | Casp1 inh | Caspase-7 inhib | CRE-bla Fsk | HEK293 cAMP ctrl
CCCCCn1c(CN2CCN(c3cccc(Cl)c3)CC2)nc2c1c(=O)[nH]c(=O)n2C | – | ? | – | – | 13µM | ?
COc1ccc(C)cc1NC(=O)CN(Cc1nnc(-c2ccc(Cl)cc2)o1)C1CCCC1 | – | ? | – | – | – | 15.8µM
Cn1cccc1C(=O)N1CCC2(CC1)CN(Cc1cc(C(F)(F)F)cc(C(F)(F)F)c1)C2 | – | ? | – | – | – | 15.8µM
Cn1c2ccc(F)cc2c2ncn(CCN3CCOCC3)c(=O)c21 | – | – | – | – | 10µM | –
O=C(O)CCCCCC[C@@H]1C(=O)NC(=O)N1CC[C@@H](O)C1CCCCC1 | · | ? | · | · | ? | 2µM
COC(=O)CC[C@@H](C)[C@H]1CC[C@H]2[C@H]3CC[C@H]4C[C@@H]5CC[C@@]4(C)C3(O5)[C@@H](Br)[C@@H](Br)[C@@]12C | · | –[11.4 µM] | –[11.5 µM] | –[11.5 µM] | –[7.6 µM] | –[11.4 µM]
Cc1cc(C(=O)CSC(=S)SC(C)(C)C)ccc1Cl | · | –[11.4 µM] | –[11.5 µM] | –[11.5 µM] | –[7.6 µM] | –[11.4 µM]
O=C(CSc1nnc(Cn2nnc3ccccc32)o1)N(Cc1ccc(F)cc1)c1ccccc1 | – | ? | – | – | – | 15.8µM
O=C(c1cccc(F)c1)N1CCC2(CC1)CCN(c1ccc(-c3ccccc3)cc1)CC2 | – | ? | – | – | – | 16µM
Cc1cc(C)nc(N2CCCC(C(=O)Nc3ccc4nc(C)c(C)nc4c3)C2)n1 (stereo unspecified) | – | – | – | – | 6.31µM | –
Cc1cnc(CNc2nc(-c3cccc(NS(C)(=O)=O)c3)nc3ccccc23)cn1 | – | – | – | – | 12.6µM | –
COC(=O)CCC(=O)Nc1sc2c(c1C#N)CCCC2 | – | – | – | – | ? | –
CCc1c(C)nc(Nc2nc(C)c3cc(OC)ccc3n2)[nH]c1=O | – | – | – | – | ? | –
O=C(O)[C@@H]1[C@@H](C(=O)NCc2ccncc2)[C@@H]2C=C[C@@H]1O2 | · | –[11.4 µM] | –[11.5 µM] | –[11.5 µM] | –[7.6 µM] | –[11.4 µM]
COc1ccc(-c2nc3cnc(N(C)C)nc3n(C3CC3)c2=O)cc1 | – | – | · | ? | ? | –
Nc1nc(SCc2ccccc2[N+](=O)[O-])c2[nH]cnc2n1 | · | –[11.4 µM] | –[11.5 µM] | –[11.5 µM] | –[7.6 µM] | –[11.4 µM]
N[C@H](C(=O)O)[C@H](N)C(=O)O | · | –[11.4 µM] | –[11.5 µM] | –[11.5 µM] | –[7.6 µM] | –[11.4 µM]
Cc1ccc(N(CC(=O)N2CC(=O)Nc3ccccc32)S(=O)(=O)c2ccc3c(c2)OCCO3)cc1 | – | 7.94µM | – | – | ? | –
CO[C@@H]1CC[C@@]2(C)[C@@H](CC[C@@]3(C)[C@H]2CC=C2[C@H]4CC(C)(C)[C@H](O)[C@@H](OC(C)=O)[C@]4(CO)[C@H](O)C[C@]23C)[C@@]1(C)CO (tested in a mixture with another compound) | – | 15.8µM | – | – | ? | –
O=C1C=CC(=Nc2cccc3c(N=C4C=CC(=O)O4)cccc23)O1 | · | –[11.4 µM] | –[11.5 µM] | –[11.5 µM] | –[7.6 µM] | –[11.4 µM]
CCOCCc1nnc(NC(=O)c2cc(OC)c(OC)c(OC)c2)s1 | – | – | – | – | 10µM | –
